Data reported in PubChem BioAssay (Tox21).
Activity calls are given as the source filed them. The call rests on the fitted dose curve; in most records, active means well fitted curve in the direction sought with a large enough effect in the repeat runs; inconclusive means weak or mixed curves; inactive means flat fitted curve, though single readings scatter. Positions of bridges follow the written chain, without caps; N, C: chain ends. Non-standard residues stand in square brackets, D forms with d. Residues, ends and D or L forms follow the SMILES beside them. *: point of attachment. Dab(CH2SO3H) = N[C@@H](CCNCS(=O)(=O)O)C(=O)O; X3 = CC[C@@H](C)CCCCC(=O)*; Dab = NCC[C@H](N)C(=O)O

Assay: qHTS assay to test for compound auto fluorescence at 590 nm (red) in HEK293 cell free culture (AID 720683)
Settings: cell-free medium autofluorescence, Ex540/Em590 red; series mostly up to 46 µM; fluorescence, % of fluorescent control: at the top concentration
Source text: U.S. Tox21 Program National Center for Advancing Translational Sciences [NCATS] NIH Chemical Genomics Center [NCGC] U.S. Environmental Protection Agency [EPA] National Institutes of Environmental Health Sciences [NIEHS] National Toxicology Program [NTP] U.S. Food and Drug Administration [FDA] Tox21 Assay Overview: Compound auto fluorescence often interferes with screening of the compound library against various biological targets and signaling pathways. Some of these compounds may have fluorophoric properties. Such properties may interfere with the assay outputs resulting in false positives and/or negatives. To decrease such complications and ensure the compound activities are relevant in terms of biological response, the Tox21 10K compound library was screened for auto fluorescence. From the fluorophores used as reporter signals in our screening assays, the auto fluorescence equivalencies of compounds against three fluorophores have been evaluated: Triamterene, Fluorescein and Rose Bengal sodium for blue, green and red fluorescence, respectively. The fluorescence intensities were measured using Excitation/Emission wavelengths at 405/460nm, 485/535nm and 540/590nm for blue, green and red labels, respectively. This assay includes the red fluorescence data.
Tox21 Assay Protocol Summary: 5 uL of culture medium (DMEM containing 10% FBS) per well was dispensed into black wall/clear bottom 1536-well plates using a Multidrop Combi Dispenser (ThermoFisher Scientific, Waltham, MA). After 23 nL compound or DMSO vehicle was transferred into assay plate by a pintool work station (Kalypsys, San Diego, CA), fluorescence intensities in the assay plates were measured by an Envision (PerkinElmer, Shelton, CT) plate reader using three labels for measuring blue, green and red fluorescence at […] 460, 535 and 590nm respectively.
On the % scale 0 is the no-effect control and ±100 the full control effect.

| SMILES | fluorescence, % of fluorescent control | outcome |
| --- | --- | --- |
| O=C1C2CC3CC1CC(O)(C3)C2 | 0.135% (inactive) |  |
| Cc1ncc(C[n+]2csc(CCOP(=O)(O)O)c2C)c(N)n1 | 0.284% (inactive) |  |
| C=C(Nc1ccc(OCC)cc1)Nc1ccc(OCC)cc1 |  | inactive |
| CCCC(=O)c1cc(O)c(O)cc1O | -0.76% [at 91.3 µM] (inactive) |  |
| NC(N)=NCC1COC2(CCCCC2)O1 (stereo not given) | 0.0182% [at 18.6 µM] (inactive) |  |
| CCCCCCCCCCCC[n+]1ccc2ccccc2c1 | -0.682% (inactive) |  |
| O=C(O)[C@H]1CN(C/C=C/P(=O)(O)O)CCN1 | -0.657% (inactive) |  |
| CNC(=O)C[C@@H](N)C(=O)N[C@@H](C(=O)N[C@@H]1C(=O)N2[C@@H]1SC(C)(C)[C@@H]2C(=O)O)c1ccc(O)cc1 | 0.141% (inactive) |  |
| CC(C)(C)C(=O)OCC(=O)[C@H]1CC[C@H]2[C@@H]3CCC4=CC(=O)CC[C@]4(C)[C@H]3CC[C@]12C | -0.136% (inactive) |  |
| O=P(O)(O)OP(=O)(O)OP(=O)(O)O | 0.0091% (inactive) |  |
| Cc1ccc(C(C)(C)c2ccc(C)cc2)cc1 | 0.174% (inactive) |  |
| CC(C)(C)c1ccc2c(S(=O)(=O)O)c(C(C)(C)C)ccc2c1 |  | inactive |
| CC1CCCC(C)N1NC(=O)c1ccc(Cl)c(S(N)(=O)=O)c1 (stereo not given) | -0.177% [at 18.6 µM] (inactive) |  |
| CN[C@H]1CC[C@@H](c2ccc(Cl)c(Cl)c2)c2ccc(S(N)(=O)=O)cc21 | 0.121% [at 91.3 µM] (inactive) |  |
| CC(=O)NC[C@H]1CN(c2ccc(N3CCOCC3)c(F)c2)C(=O)O1 | -0.211% (inactive) |  |
| NCC(O)CC(=O)O (stereo not given) | -0.0056% (inactive) |  |
| CC[C@@]1([C@@H]2O[C@@H]([C@H]3O[C@@](O)(CO)[C@H](C)C[C@@H]3C)C[C@@H]2C)CC[C@H]([C@]2(C)CC[C@]3(C[C@H](O)[C@@H](C)[C@@H]([C@@H](C)[C@@H](OC)[C@H](C)C(=O)O)O3)O2)O1 (stereo in doubt) |  | inactive |
| C=C1[C@H](CO)[C@@H](O)C[C@@H]1n1cnc2c(=O)[nH]c(N)nc21 | -0.594% (inactive) |  |
| COc1cccc2c1[C@@H]1CN(CCCCn3c(=O)[nH]c4c(sc5ncc(-c6ccccc6)nc54)c3=O)C[C@@H]1CO2 | -0.141% (inactive) |  |
| O=C(CCCCCCCCc1cccnc1)N1CCC(C=C(c2ccccc2)c2ccccc2)CC1 | 0.126% [at 91.3 µM] (inactive) |  |

| SMILES | fluorescence, % of fluorescent control | outcome |
| --- | --- | --- |
| CCN(CC)CCn1c(=O)c(Cc2ccc(OC)cc2)nc2ccccc21 | 0.0565% (inactive) |  |
| CC/C=C\C/C=C\C/C=C\C/C=C\C/C=C\C/C=C\CCC(=O)O | 0.917% (inactive) |  |
| CCC(NC(C)C)C(O)c1ccc(O)c(O)c1 (stereo not given) | -0.404% (inactive) |  |
| CCCCCCCCCC(=O)NO |  | inactive |
| COC(=O)C(CN)c1c[nH]c2ccc(OC)cc12 (stereo not given) | 0.722% (inactive) |  |
| CC[C@@H](C)CCCCC(=O)N[C@@H](CCNCS(=O)(=O)O)C(=O)N[C@H](C(=O)N[C@@H](CCNCS(=O)(=O)O)C(=O)N[C@H]1CCNC(=O)[C@H]([C@@H](C)O)NC(=O)[C@H](CCNCS(=O)(=O)O)NC(=O)[C@H](CCNCS(=O)(=O)O)NC(=O)[C@H](CC(C)C)NC(=O)[C@@H](CC(C)C)NC(=O)[C@H](CCNCS(=O)(=O)O)NC1=O)[C@@H](C)O (X3-[Dab(CH2SO3H)]T[Dab(CH2SO3H)][Dab][Dab(CH2SO3H)][dL]L[Dab(CH2SO3H)][Dab(CH2SO3H)]T; lactam 4-C) | 0.0538% (inactive) |  |
| CN(C)CCOc1ccc(/C(=C(/CCCl)c2ccccc2)c2ccccc2)cc1 |  | inactive |
| NC(=O)[C@@H]1C[C@]2(NC(=O)NC2=O)c2cc(F)ccc2O1 | -0.0911% (inactive) |  |
| CS(=O)(=O)c1ccc([C@@H](O)[C@@H](COC(=O)CN)NC(=O)C(Cl)Cl)cc1 | 0.537% (inactive) |  |
| O=C(Nc1ccccc1)c1cc(Cl)ccc1O | -0.129% [at 91.3 µM] (inactive) |  |
| COc1cc([C@@H]2c3cc4c(cc3[C@@H](O[C@@H]3O[C@@H]5CO[C@@H](C)O[C@H]5[C@H](O)[C@H]3O)[C@H]3COC(=O)[C@H]23)OCO4)cc(OC)c1O |  | inactive |
| CON=C1C[C@]2(C[C@@H]3C[C@@H](C/C=C(\C)C[C@@H](C)/C=C/C=C4\CO[C@@H]5[C@H](O)C(C)=C[C@@H](C(=O)O3)[C@]45O)O2)O[C@H](/C(C)=C/C(C)C)[C@H]1C |  | inactive |
| CN[C@H](CC(C)C)C(=O)N[C@H]1C(=O)N[C@@H](CC(N)=O)C(=O)N[C@H]2C(=O)N[C@H]3C(=O)N[C@H](C(=O)N[C@@H](C(=O)O)c4cc(O)cc(O)c4-c4cc3ccc4O)[C@H](O)c3ccc(c(Cl)c3)Oc3cc2cc(c3O[C@@H]2O[C@H](CO)[C@@H](O)[C@H](O)[C@H]2O[C@H]2C[C@](C)(N)C(O)[C@H](C)O2)Oc2ccc(cc2Cl)[C@H]1O (stereo not given in full) |  | inactive |
| CC1(C)CCC(NC(=O)[C@@H](N)CCC(=O)O)CC1 | -0.022% (inactive) |  |
| CC(=O)N(C)C |  | inactive |
| NCc1cccc(C2CCN(C(=O)c3ccc(C#Cc4ccccc4F)o3)CC2)c1 | -0.0605% [at 91.3 µM] (inactive) |  |
| C[C@@H]1O[C@@H]1P(=O)(O)O | -0.0144% (inactive) |  |
| C=CCc1cc(S(=O)(=O)c2ccc(O)c(CC=C)c2)ccc1O | -0.282% [at 91.3 µM] (inactive) |  |
| CCOc1ccc(NC(=S)Nc2ccc(OCC)cc2)cc1 | 0.281% (inactive) |  |
| CCCCCCCCCCCCCCCCC(C(=O)O)C(O)(CC(=O)O)C(=O)O (stereo not given) | -0.0381% (inactive) |  |
